The source of these data is PubChem BioAssay (Tox21).

The nature of assay [1]: cAMP Responsive Elements (CRE) small molecule antagonists, cell-based qHTS assay: qHTS cell viability counter screen (AID 2060913). Note: nearly all actives have a fitted effect of over 40% in size. An outline of the steps:
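Cytotoxicity read in the same wells as the CRE-bla HEK293T antagonist assay: after 3 h compound with 0.25 uM NKH477 final and 2 h beta-lactamase substrate, CellTiter-Glo luminescence measured.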

Assay [2] in a line: cAMP Responsive Elements (CRE) small molecule agonists, cell-based qHTS assay: qHTS cell viability counter screen (AID 2060914). Note: potency is the fitted concentration of half-maximal effect.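 Note: viability read after 3 h of compound exposure; nearly all actives have a fitted effect of over 50% in size.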 An outline of the steps:
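CRE-bla HEK293T cells in 10% dialyzed FBS medium were exposed to compounds for 3 h at 37C after 18 h plating. CellTiter-Glo was then added in the same wells, and luminescence was read after 30 min at room temperature.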

Results filed as inconclusive are left out. Unmarked numbers belong to inactive results. Active and inactive are the calls of the source. Calls come from the whole dose curve; as a rule, active = well fitted cell-killing curve with a large enough effect in the repeat runs; inconclusive = weak or mixed curves, or effect the other way; inactive = flat fitted curve, though single readings scatter.
% is set by controls: 0 for no effect and ±100 for the full control effect.

For the compound `CC1(C)CC(O)CC(C)(C)N1`, the Potency result in assay [1] and in assay [2] was “inactive” throughout.
Turning to `CCN1CCC[C@H]1CNC(=O)c1c(O)c(Cl)cc(Cl)c1OC`, the Potency entry in assay [1] and in assay [2] was “inactive” each time.
For the compound `CC(=O)CC(=O)N(C)C`, the Potency entry in assay [1] and in assay [2] was “inactive” throughout.
For `Cc1nc(Nc2ncc(C(=O)Nc3c(C)cccc3Cl)s2)cc(N2CCN(CCO)CC2)n1`, the Potency result in assay [1] and in assay [2] was “inactive” in each case.
Turning to `OCC(CO)n1cnc(-c2ccc(F)cc2)c1-c1ccnc(Oc2ccccc2)n1`, the Potency entry in assay [1] and in assay [2] was “inactive” in each case.
For `c1ccc2c(c1)ccc1ncccc12`, the Potency result in assay [1] and in assay [2] was “inactive” throughout.
With `Brc1cc(Oc2cc(Br)c(Br)c(Br)c2Br)c(Br)c(Br)c1Br`, the Potency entry in assay [1] and in assay [2] was “inactive” in each case.
For `OCC(CBr)(CBr)CBr`, the Potency result in assay [1] and in assay [2] was “inactive” each time.
As for `NC(=O)CC[C@@H]1NC(=O)[C@H](Cc2ccccc2)NC(=O)[C@H](Cc2ccc(O)cc2)NC(=O)CCSSC[C@@H](C(=O)N2CCC[C@H]2C(=O)N[C@@H](CCCN=C(N)N)C(=O)NCC(N)=O)NC(=O)[C@H](CC(N)=O)NC1=O`, the Potency result in assay [1] and in assay [2] was “inactive” in each case.
Regarding `CC[C@]1(O)C[C@H]2CN(CCc3c([nH]c4ccccc34)[C@@](C(=O)OC)(c3cc4c(cc3OC)N(C=O)[C@H]3[C@@](O)(C(=O)OC)[C@H](OC(C)=O)[C@]5(CC)C=CCN6CC[C@]43[C@@H]65)C2)C1`, the Potency result in assay [1] and in assay [2] was “inactive” each time.
Turning to `C=CCOC(=O)CCCCCCCC`, the Potency result in assay [1] and in assay [2] was “inactive” each time.
Take `N[C@@H](CSCCCO)C(=O)O`: in assay [1], the viability change, negative = cytotoxic is 1.17% [at 18.9 µM]. In addition, the activity change, negative = cytotoxicity in assay [2] was -12.4% [at 18.9 µM].
For the compound `O=[N+]([O-])c1ccc2[nH]ncc2c1`, the Potency entry in assay [1] and in assay [2] was “inactive” in each case.
For the compound `C=CC/C=C/C/C=C/C/C=C/C`, the Potency result in assay [1] and in assay [2] was “inactive” throughout.
Turning to `Oc1cc2ccccc2cc1O`, the Potency result in assay [1] and in assay [2] was “inactive” each time.
As for `CC(C)CCCCCCc1ccc(OCCOCCO)cc1`, the Potency result in assay [1] and in assay [2] was “inactive” each time.
`O=C(O)c1cc(O)c(O)c(O)c1`: the Potency entry in assay [1] and in assay [2] was “inactive” each time.
With `N[C@@H](CSSC[C@H](N)C(=O)O)C(=O)O`, the viability change, negative = cytotoxic in assay [1] is 0% [at 0.349 µM]. In addition, the activity change, negative = cytotoxicity in assay [2] is 11.2% [at 0.349 µM].
For `O=C(NCC(O)CO)c1c(I)c(C(=O)NCC(O)CO)c(I)c(N(CCO)C(=O)CO)c1I` (stereo unspecified), the Potency entry in assay [1] and in assay [2] was “inactive” each time.
Take `CCCCCNCCCCC`: the Potency result in assay [1] and in assay [2] was “inactive” in each case.
As to `CC(C)Cc1ccccc1`, the Potency result in assay [1] and in assay [2] was “inactive” each time.
For `CN(C(=O)c1c(O)c2ccccc2n(C)c1=O)c1ccccc1`, the Potency result in assay [1] and in assay [2] was “inactive” throughout.
For the compound `CCCCCOC(=O)CCC`, the Potency result in assay [1] and in assay [2] was “inactive” throughout.
On to `CCOC(=O)COC(=O)c1ccccc1C(=O)OCC`, for which the Potency entry in assay [1] and in assay [2] was “inactive” in each case.
Regarding `CCCN(CCC)c1c([N+](=O)[O-])cc(C(F)(F)F)c(N)c1[N+](=O)[O-]`, the Potency result in assay [1] is “inactive”. Also, the Potency in assay [2] is 60.9 µM (active).
The matching figures for `c1ccc2c(c1)ccc1ccccc12`: “inactive” and “inactive”.
Regarding `O=C1NC(=O)c2cc([N+](=O)[O-])ccc21`, the Potency result in assay [1] and in assay [2] was “inactive” in each case.
Consider `Cc1cccc(C)c1NC(=O)CN(CC(=O)O)CC(=O)O`, for which the Potency entry in assay [1] and in assay [2] was “inactive” in each case.
For the compound `CCCCCCCCCCC=CC1CC(=O)OC1=O` (stereo unspecified), the Potency result in assay [1] and in assay [2] was “inactive” throughout.
As for `Cc1cc(C)cc(OCC2CNC(=O)O2)c1` (stereo unspecified), the Potency result in assay [1] and in assay [2] was “inactive” each time.
Turning to `CC[N+](C)(C)c1cccc(O)c1`, the Potency result in assay [1] and in assay [2] was “inactive” throughout.
Take `O=[N+]([O-])c1ccc2c(c1)Cc1ccccc1-2`: the Potency entry in assay [1] and in assay [2] was “inactive” in each case.
For `C1=C\CC/C=C\CC/1`, the Potency result in assay [1] and in assay [2] was “inactive” each time.
On to `CCCCCC/C=C/CCCCCCCC(=O)O`, for which the Potency result in assay [1] and in assay [2] was “inactive” in each case.
In the case of `CCCCCCCCC1CCC(=O)O1` (stereo unspecified), the Potency entry in assay [1] and in assay [2] was “inactive” each time.
Turning to `CCOc1ccc(OCC)c(Cl)c1`, the Potency result in assay [1] and in assay [2] was “inactive” throughout.
With `C=C(C)C(=O)OCCCC`, the Potency entry in assay [1] and in assay [2] was “inactive” each time.
`Cc1cccc2cccnc12`: the Potency entry in assay [1] and in assay [2] was “inactive” in each case.
Regarding `CC(C)(C)[C@@H](O)[C@@H](Cc1ccc(Cl)cc1)n1cncn1`, the Potency result in assay [1] and in assay [2] was “inactive” each time.
Turning to `O=Nc1ccc(Nc2ccccc2)cc1`, the Potency result in assay [1] and in assay [2] was “inactive” in each case.
For `NC(N)=O`, the Potency result in assay [1] and in assay [2] was “inactive” in each case.
Turning to `Cc1cc(C)n(CO)n1`, the Potency entry in assay [1] and in assay [2] was “inactive” in each case.
Consider `O=c1[nH]cnc2[nH]ncc12`, for which the Potency entry in assay [1] and in assay [2] was “inactive” throughout.
Regarding `O=[N+]([O-])c1ccc(CCO)cc1`, the Potency entry in assay [1] and in assay [2] was “inactive” each time.
`CCOc1ccc2ccccc2c1C(=O)N[C@@H]1C(=O)N2[C@@H]1SC(C)(C)[C@@H]2C(=O)O`: the Potency result in assay [1] and in assay [2] was “inactive” in each case.
Consider `CC(C)(C)OC(=O)N1C[C@@H](F)C[C@H]1C(=O)O`, for which the Potency entry in assay [1] and in assay [2] was “inactive” in each case.
For `O=CC(=O)c1ccccc1`, the Potency result in assay [1] and in assay [2] was “inactive” throughout.
As to `CCOC(=O)Cn1cccc1-c1nc(-c2ccc(OC)cc2)c(-c2ccc(OC)cc2)s1`, the Potency result in assay [1] and in assay [2] was “inactive” in each case.
As for `CCCCC(CC)C(=O)OCCOCCOCCOC(=O)C(CC)CCCC` (stereo unspecified), the Potency result in assay [1] and in assay [2] was “inactive” in each case.
Consider `C1COC1`, for which the Potency entry in assay [1] and in assay [2] was “inactive” in each case.
Regarding `CCOC(=O)OC(=O)OCC`, the Potency entry in assay [1] and in assay [2] was “inactive” in each case.
With `Cc1ccc(-c2ccccc2)cc1`, the Potency result in assay [1] and in assay [2] was “inactive” throughout.
`CCn1cc(C(=O)O)c(=O)c2cc(F)c(N3CCNCC3)cc21`: the Potency result in assay [1] and in assay [2] was “inactive” each time.
With `CCO`, the Potency entry in assay [1] and in assay [2] was “inactive” each time.
With `COc1ccc(N)c(OC)c1`, the Potency entry in assay [1] and in assay [2] was “inactive” throughout.
As for `CC(CC=O)CCCC(C)(C)O` (stereo unspecified), the Potency result in assay [1] and in assay [2] was “inactive” each time.
For `CC(C)c1ccc(C(C)C)cc1`, the Potency result in assay [1] and in assay [2] was “inactive” throughout.
For the compound `CN(Cc1cc(Br)cc(Br)c1N)C1CCCCC1`, the Potency result in assay [1] and in assay [2] was “inactive” in each case.
For `CCN(CC)CC(=O)Nc1c(C)cccc1C(=O)OC`, the Potency entry in assay [1] and in assay [2] was “inactive” in each case.
Take `Cc1c(N)cccc1C(F)(F)F`: the Potency entry in assay [1] and in assay [2] was “inactive” in each case.
`O=C1c2ccccc2C(=O)C1c1ccccc1`: the Potency result in assay [1] and in assay [2] was “inactive” in each case.
`CCCC(=O)O[C@]1(C(=O)COC(=O)CC)CC[C@H]2[C@@H]3CCC4=CC(=O)CC[C@]4(C)[C@H]3[C@@H](O)C[C@@]21C`: in assay [1], the viability change, negative = cytotoxic is 9.89% [at 18.9 µM]. Also, the activity change, negative = cytotoxicity in assay [2] is -7.63% [at 18.9 µM].
Regarding `CCc1occc(=O)c1O`, the Potency result in assay [1] and in assay [2] was “inactive” throughout.
Take `Cc1cc(Cl)c(C)cc1Cl`: the Potency entry in assay [1] and in assay [2] was “inactive” in each case.
On to `CC(C)(CO)COC(=O)C(C)(C)CO`, for which the Potency result in assay [1] and in assay [2] was “inactive” throughout.
In the case of `NS(=O)(=O)O`, the Potency entry in assay [1] and in assay [2] was “inactive” in each case.
For the compound `CC(=O)Nc1ccc(C(=O)O)cc1`, the Potency entry in assay [1] and in assay [2] was “inactive” each time.
For `O=[N+]([O-])c1ccc(Nc2ccc(Nc3ccccc3)c(S(=O)(=O)O)c2)c([N+](=O)[O-])c1`, the Potency entry in assay [1] and in assay [2] was “inactive” each time.
